Test results from PubChem BioAssay.
The source made the active and inactive calls. Unless noted, the rule behind the calls is not given here.

How the values were obtained:
[1] = A549 cell viability effects, profiling panel, calcein-AM fluorescence, 48 h, basal (AID 1162); details: higher = more signal; note: test concentration not given here
[2] = adipocyte viability effects, profiling panel, cell-based, 3T3-L1 adipocytes, calcein-AM fluorescence, 48 h, basal (AID 1163); details: 3T3-L1 adipocytes viability, higher = more signal; note: test concentration not given here
[3] = HepG2 cell viability effects, profiling panel, calcein-AM fluorescence, 48 h, basal (AID 1164); details: higher = more signal; note: test concentration not given here
[4] = MM1S cell viability effects, profiling panel, calcein-AM fluorescence, 48 h, basal (AID 1165); details: higher = more signal;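 note: viability of MM1S multiple myeloma cells under basal unstimulated conditions; test concentration not given here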
[5] = basal RPMI8226 viability, no added stimulus, profiling panel, cell-based, calcein-AM fluorescence, 48 h, PK04 Diversity Set (AID 1166); details: RPMI8226 myeloma viability, higher = more signal;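 note: cells grown under basal conditions without added stimulus; test concentration not given here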
[6] = basal HepG2 mitochondrial membrane potential changes, profiling panel, cell-based, JC-1 fluorescence, 24 h, 100 nL compound (AID 1167); details: higher = more signal; note: test concentration not given here
[7] = basal 3T3-L1 adipocyte mitochondrial potential changes, profiling panel, cell-based, JC-1 fluorescence, 3T3-L1 adipocytes, 24 h, 100 nL compound (AID 1168); details: JC-1 mitochondrial fluorescence, higher = more signal, called active from +8 up or from −8 down; note: test concentration not given here
[8] = basal RPMI8226 mitochondrial membrane potential changes, profiling panel, cell-based, JC-1 fluorescence, 24 h, 100 nL compound (AID 1169); details: RPMI8226 myeloma, JC-1 mitochondrial potential fluorescence, higher = more signal; note: test concentration not given here
[9] = basal MM1S mitochondrial membrane potential changes, profiling panel, cell-based, JC-1 fluorescence, 24 h, 100 nL compound (AID 1170); details: higher = more signal; note: test concentration not given here
[10] = A549 lung cancer cell viability effects, profiling panel, resazurin fluorescence, 24 h, PK04 Diversity Set (AID 1171); details: higher = more signal, called active from +8 up or from −8 down; note: test concentration not given here
[11] = HepG2 liver cancer cell viability effects, profiling panel, resazurin fluorescence, 24 h, PK04 Diversity Set (AID 1172); details: higher = more signal; note: test concentration not given here
[12] = basal S. cerevisiae growth modulation, no modifier, primary screen, OD600, strain BY4716, 24 h, basal condition (AID 1173); details: OD600, 24 h, higher = more signal, called active from +8 up or from −8 down
[13] = MM1S myeloma cell viability, profiling panel, resazurin fluorescence, basal, 24 h, PK04 Diversity Set (AID 1174); details: higher = more signal, called active from +8 up or from −8 down;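 note: MM1S multiple myeloma cell line; test concentration not given here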
[14] = molecular target: Dihydroorotate dehydrogenase (quinone), mitochondrial (Plasmodium falciparum (isolate 3D7)) (UniProt Q08210); assay: PfDHODH enzyme inhibitors, primary screen, biochemical, C-terminal His tag, absorbance 600 nm (AID 1175); details: DCIP absorbance 600 nm, higher = more signal, called active from +8 up or from −8 down;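 note: recombinant parasite enzyme with a five histidine tag at its C terminus; test concentration not given here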
[15] = P. aeruginosa biofilm formation inhibitors, primary screen, strain PAO1, LB-PBS medium, absorbance 600 nm (AID 1176); note: test concentration not given here; details: P. aeruginosa PAO1 growth/biofilm, A600, 12 h; higher = more signal
[16] = S. cerevisiae RM11-1a growth modifiers, primary screen, strain RM11-1a, OD600, basal, 24 h (AID 1177); details: OD600, 24 h, higher = more signal, called active from +8 up or from −8 down;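 note: cultures grown under basal conditions with no added stressor; test concentration not given here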
[17] = E. coli acrAB mutant growth effects, primary screen, E. coli filamentation inducers, strain DRC39, OD650, 24 h (AID 1178); details: higher = more signal, called active from +8 up or from −8 down;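 note: growth measured as culture turbidity by optical density at 650 nm; test concentration not given here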
[18] = E. coli acrAB mutant growth effects, primary screen, E. coli filamentation inducers, strain DRC39, OD650, 48 h (AID 1179);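 note: screen aims at cell division blockers that make cells filament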; details: E. coli DRC39 delta-acrAB growth, higher = more signal, called active from +8 up or from −8 down
[19] = RPMI8226 myeloma cell viability, profiling panel, resazurin fluorescence, basal, 24 h, PK04 Diversity Set (AID 1180); details: higher = more signal;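 note: RPMI8826 multiple myeloma cell line at 5000 cells per well; test concentration not given here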
[20] = molecular target: E3 ubiquitin-protein ligase XIAP (Homo sapiens) (UniProt P98170); assay: XIAP binders, primary screen, biophysical, small-molecule microarray, fluorescence 635 nm (AID 1181); details: small-molecule microarray binding, higher = more signal;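 note: score merges 667 nm emission and signal to noise over triplicate slides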
E3 ubiquitin-protein ligase XIAP (Homo sapiens), sequence (P98170 whole entry, looked up): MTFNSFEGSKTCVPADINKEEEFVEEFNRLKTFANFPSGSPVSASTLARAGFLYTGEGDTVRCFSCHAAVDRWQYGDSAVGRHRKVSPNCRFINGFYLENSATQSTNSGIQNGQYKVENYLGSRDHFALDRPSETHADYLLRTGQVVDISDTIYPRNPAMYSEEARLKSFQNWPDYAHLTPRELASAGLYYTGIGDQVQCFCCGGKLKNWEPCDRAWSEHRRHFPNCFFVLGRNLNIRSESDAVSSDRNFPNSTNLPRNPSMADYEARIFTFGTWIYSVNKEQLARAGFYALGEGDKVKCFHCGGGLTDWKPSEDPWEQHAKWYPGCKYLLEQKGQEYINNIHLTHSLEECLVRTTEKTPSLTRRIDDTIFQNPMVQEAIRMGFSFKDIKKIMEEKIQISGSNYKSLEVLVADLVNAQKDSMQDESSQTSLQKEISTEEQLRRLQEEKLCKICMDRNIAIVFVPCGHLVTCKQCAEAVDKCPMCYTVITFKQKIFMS

Dihydroorotate dehydrogenase (quinone), mitochondrial (Plasmodium falciparum (isolate 3D7)), sequence (Q08210 whole entry, looked up): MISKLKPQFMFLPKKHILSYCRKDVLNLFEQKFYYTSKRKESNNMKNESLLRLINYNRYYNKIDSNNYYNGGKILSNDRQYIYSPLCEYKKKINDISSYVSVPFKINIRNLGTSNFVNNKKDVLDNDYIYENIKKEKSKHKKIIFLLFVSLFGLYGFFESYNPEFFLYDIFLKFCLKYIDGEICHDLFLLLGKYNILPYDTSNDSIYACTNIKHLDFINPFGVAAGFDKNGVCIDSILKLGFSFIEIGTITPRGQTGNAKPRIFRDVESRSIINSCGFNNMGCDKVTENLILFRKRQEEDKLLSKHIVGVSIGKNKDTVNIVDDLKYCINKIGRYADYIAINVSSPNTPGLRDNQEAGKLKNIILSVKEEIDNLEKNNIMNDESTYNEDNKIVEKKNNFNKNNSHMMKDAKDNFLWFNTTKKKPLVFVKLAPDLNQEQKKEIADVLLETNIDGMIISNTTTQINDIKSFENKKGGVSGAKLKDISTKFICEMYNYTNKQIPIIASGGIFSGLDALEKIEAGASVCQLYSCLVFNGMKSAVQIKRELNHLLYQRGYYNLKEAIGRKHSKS

Row | Structure (SMILES) | z-score [1] | z-score [2] | z-score [3] | z-score [4] | z-score [5] | z-score [6] | z-score [7] | z-score [8] | z-score [9] | z-score [10] | z-score [11] | z-score [12] | z-score [13] | composite z-score [14] | z-score [15] | z-score [16] | z-score [17] | z-score [18] | z-score [19] | composite z-score [20]
1 | C#CCCCON=C1C[C@@H](O)[C@@H](O)[C@@H]2[C@@H]3C(=O)N(CC)C(=O)[C@@H]3CC[C@@H]12 | -0.36 | -0.843 | 0.075 | 0.0133 | 0.338 | -0.836 | -1.26 (inactive) | -0.0744 | -0.312 | -0.526 (inactive) | -0.245 | 0.961 (inactive) | -0.529 (inactive) | -0.367 (inactive) | 0.07 (inactive) | 0.375 (inactive) | 0.0322 (inactive) | -0.569 (inactive) | -0.244 | -0.0473
2 | O=c1n(Cc2cc3c(cc2Cl)OCO3)c(=O)n2n1CC[C@@H]1C(=NOCc3ccccc3)[C@H]3O[C@H]3[C@@H](O)[C@@H]12 | 0.7 | -0.362 | 0.941 | -0.64 | 0.341 | 1.1 | 0.218 (inactive) | 0.185 | 0.178 | -1.11 (inactive) | -0.0806 | -1.61 (inactive) | -0.595 (inactive) | -1.22 (inactive) | 0.14 (inactive) | -1.8 (inactive) | -0.485 (inactive) | -0.628 (inactive) | -1.02 | -0.0365
3 | COC(=O)[C@@H]1CC[C@H](C)[C@@H](c2ccc(C)cc2)N1C(=O)c1ccc(C=NOCC[C@@H]2C=C[C@H](OC(C)=O)[C@@H](COC(C)=O)O2)cc1 | -0.521 | 0.556 | -1.13 | -0.958 | -1.32 | -0.674 | -1.67 (inactive) | 0.682 | -0.136 | 0.154 (inactive) | -0.574 | 1.76 (inactive) | -0.761 (inactive) | 1.16 (inactive) | 0.888 (inactive) | 1.98 (inactive) | 0.667 (inactive) | -0.62 (inactive) | -0.337 | -0.291
4 | CCOC(=O)[C@H](Cc1ccccc1)NC(=O)CCC1CC(OC(=O)NCc2ccc3c(c2)OCO3)CC2(CCCC(COC(=O)NCCc3ccccc3OC)O2)O1 (stereo not given in full) | -1.24 | -0.399 | -0.519 | -0.271 | -0.502 | -0.778 | -0.877 (inactive) | 0.444 | 0.00939 | 0.124 (inactive) | -0.23 | 0.911 (inactive) | -0.32 (inactive) | 0.0964 (inactive) | 0.426 (inactive) | 0.824 (inactive) | -0.0754 (inactive) | -0.731 (inactive) | 0.0481 | -0.024
5 | CC(C)=CCCC(C)=CCON=C1C[C@@H](O)[C@@H](O)[C@@H]2[C@@H]3C(=O)N(c4ccc(F)cc4F)C(=O)[C@@H]3CC[C@@H]12 | -1.34 | 0.425 | -0.354 | -0.586 | -1.47 | 0.208 | -1.28 (inactive) | -0.163 | -0.356 | -0.179 (inactive) | 0.387 | -1.38 (inactive) | 0.77 (inactive) | 0.263 (inactive) | 0.519 (inactive) | 0.225 (inactive) | 0.781 (inactive) | 0.345 (inactive) | 0.75 | -0.336
6 | C=CC[C@@H]1C=C[C@H](ON=C(C)CCC(=O)OC[C@H]2O[C@H](C#Cc3ccccc3)C=C[C@@H]2Oc2ccc(C)cc2)[C@@H](CO)O1 | 0.572 | -0.48 | -0.0329 | 0.551 | -0.737 | -0.429 | -0.311 (inactive) | -0.759 | -1.08 | 0.231 (inactive) | -0.0055 | 1.09 (inactive) | 0.212 (inactive) | 0.103 (inactive) | -0.242 (inactive) | 1.23 (inactive) | 0.911 (inactive) | -1.55 (inactive) | -0.177 | 0.132
7 | Cc1ccc(S(=O)(=O)OC[C@H]2CN3[C@H](c4ccc(Br)cc4)[C@@H](C)CC[C@H]3C(=O)O2)cc1 | 0.602 | -0.744 | 0.62 | -0.0638 | -0.75 | 0.914 | 0.555 (inactive) | -0.103 | 0.222 | 0.683 (inactive) | 0.794 | -9.35 (active) | 0.648 (inactive) | -0.303 (inactive) | 1.29 (inactive) | -1.42 (inactive) | 1.31 (inactive) | 0.618 (inactive) | 0.521 | 0.201
8 | CC(C)CON=C1C[C@@H](O)[C@@H](O)[C@@H]2[C@@H]3C(=O)N(Cc4ccc5c(c4)OCO5)C(=O)[C@@H]3CC[C@H]12 | -0.223 | -0.503 | -0.479 | 0.119 | -1.15 | 0.174 | -0.589 (inactive) | 0.704 | -0.146 | 0.56 (inactive) | 0.259 | 0.151 (inactive) | -0.146 (inactive) | 0.834 (inactive) | -0.626 (inactive) | 0.812 (inactive) | 0.0036 (inactive) | -0.0961 (inactive) | -0.0651 | -0.184
9 | CO[C@@H]1COC(=O)[C@@H]2CCCN2C(=O)[C@@H](C)COC(=O)CC=C[C@H]1C | -1.06 | -0.11 | -0.321 | 0.0099 | -0.748 | -0.2 | -1.49 (inactive) | -0.0504 | -0.684 | 0.948 (inactive) | 1.09 | 0.755 (inactive) | 0.468 (inactive) | -0.385 (inactive) | -0.749 (inactive) | 0.0994 (inactive) | 0.207 (inactive) | -0.179 (inactive) | 0.189 | -0.273
